In PubChem BioAssay (NCATS):
Records with an inconclusive call do not appear. Unmarked numbers belong to inactive results. The source made the active and inactive calls. Unless noted, calls come from the whole dose curve; as a rule, active = well fitted curve in the direction sought with a large enough effect; inconclusive = small, poorly fitted or top-dose-only effect, or another doubt; inactive = no such curve, though single readings can be large; an effect the other way counts as inactive or inconclusive.

Tests used:
[1] = AP1 Signaling Pathway (AID 357; active = well fitted curve in either direction with a large enough effect, not every such curve was filed as active;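 note: ME-180 reporter cells stimulated with EGF at its EC50 level; % is set by controls: 0 for no effect and ±100 for the full control effect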); details: ME-180 AP-1-bla reporter, EGF-induced, beta-lactamase ratio, 5 h; at 7.69 µM (top of the series) unless noted
Procedure, shortened: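 In this screen, ME-180 cells in Opti-MEM with 0.5% dialyzed FBS received EC50 EGF and compound titrations for 5 h. AP-1 reporter beta-lactamase was detected via CCF4 ratio, giving AC50 for positive and negative modulators.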

[2] = target: Cytochrome P450 1A2 (Homo sapiens) (UniProt P05177); experiment: p450-cyp1a2 (AID 410; calls by dose curve; note: potency is the fitted concentration of half-maximal effect)
Chain of Cytochrome P450 1A2 (Homo sapiens) (P05177 whole entry, looked up): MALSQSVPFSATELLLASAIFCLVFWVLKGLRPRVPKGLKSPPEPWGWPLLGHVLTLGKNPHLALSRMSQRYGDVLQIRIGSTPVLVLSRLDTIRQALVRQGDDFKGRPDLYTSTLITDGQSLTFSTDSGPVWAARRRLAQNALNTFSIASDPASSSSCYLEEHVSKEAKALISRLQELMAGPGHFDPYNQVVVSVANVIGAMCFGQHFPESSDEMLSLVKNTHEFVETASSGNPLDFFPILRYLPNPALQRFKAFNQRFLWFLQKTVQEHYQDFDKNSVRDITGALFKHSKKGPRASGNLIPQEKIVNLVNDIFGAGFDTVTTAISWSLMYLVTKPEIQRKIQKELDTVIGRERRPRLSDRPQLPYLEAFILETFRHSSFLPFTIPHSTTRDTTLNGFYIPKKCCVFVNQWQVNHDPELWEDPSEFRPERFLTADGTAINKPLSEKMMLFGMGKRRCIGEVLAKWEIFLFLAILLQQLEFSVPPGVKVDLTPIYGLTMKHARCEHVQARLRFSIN
Procedure, shortened: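 Read-out is luminescence from luciferin produced by CYP1A2 demethylation of Luciferin-ME (100uM, at Km). Detection reagent stopped the 60 min NADPH-dependent reaction; signals were normalized to 57 uM furafylline.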

[3] = NFAT Signaling Pathway (AID 444; active = well fitted curve in either direction with a large enough effect, not every such curve was filed as active;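 note: carbachol stimulus at about its EC50 of 1 µM final; % is set by controls: 0 for no effect and ±100 for the full control effect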); details: Jurkat NFAT-bla M1, carbachol, beta-lactamase ratio, 5 h; at 7.69 µM (top of the series) unless noted
Procedure, shortened: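 Read-out: CCF4 FRET ratio (460 nm/530 nm) after 1 h RT dye loading, used for %activity and AC50 from titration series. Cells: Jurkat NFAT-β-lactamase/M1 line, treated with compound plus 1 uM carbachol for 5 h, 37 °C.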

[4] = Stat Signaling Pathway (AID 446; active = well fitted curve in either direction with a large enough effect, not every such curve was filed as active;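 note: ME-180 cervical cancer cells given 40 pM IL-6 alongside compound; SIE-controlled beta-lactamase reporter measured as 460/530 nm FRET emission ratio; % is set by controls: 0 for no effect and ±100 for the full control effect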); details: ME-180 (cervical carcinoma) SIE beta-lactamase reporter, IL-6 stimulated, 5 h; at 7.69 µM (top of the series) unless noted
Procedure, shortened: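 Overnight-plated ME-180 cells bearing a STAT Inducible Element beta-lactamase reporter; 5 h co-exposure to compound and 40 pM IL-6; values normalized to 300 pM IL-6 and 125 nM JAK inhibitor controls.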

[5] = target: Mitogen-activated protein kinase 10 (Mus musculus) (UniProt Q61831); experiment: JNK3 AlphaScreen Assay (AID 530; active = well fitted curve in either direction with a large enough effect, not every such curve was filed as active;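 note: kinase came from lysate of stimulated human HepG2 cells; signal reports phosphorylation of biotinylated GST-cJun 1-79 at Ser73 with 10 µM ATP; % is set by controls: 0 for no effect and ±100 for the full control effect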)
Procedure, shortened: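 Kinase buffer: 20 mM Tris-HCl pH 7.6, 10 mM MgCl2, 1 mM DTT, 0.1 mM Na3VO4, 0.01% Tween-20; ATP 10 uM. Substrate biotin-GST-cJun(1-79), enzyme from activated HepG2 lysates. Detection by Ser73 phospho-antibody AlphaScreen.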

[6] = target: 3',5'-cyclic-AMP phosphodiesterase 4B (Homo sapiens) (UniProt Q07343); experiment: qHTS Assay for Inhibitors of PDE-IV (AID 607; active = well fitted activation curve with a large enough effect in the main read-out, with a control signal flat, not every such curve was filed as active; note: % of control where 0% means no effect)
Chain of 3',5'-cyclic-AMP phosphodiesterase 4B (Homo sapiens) (Q07343 whole entry, looked up): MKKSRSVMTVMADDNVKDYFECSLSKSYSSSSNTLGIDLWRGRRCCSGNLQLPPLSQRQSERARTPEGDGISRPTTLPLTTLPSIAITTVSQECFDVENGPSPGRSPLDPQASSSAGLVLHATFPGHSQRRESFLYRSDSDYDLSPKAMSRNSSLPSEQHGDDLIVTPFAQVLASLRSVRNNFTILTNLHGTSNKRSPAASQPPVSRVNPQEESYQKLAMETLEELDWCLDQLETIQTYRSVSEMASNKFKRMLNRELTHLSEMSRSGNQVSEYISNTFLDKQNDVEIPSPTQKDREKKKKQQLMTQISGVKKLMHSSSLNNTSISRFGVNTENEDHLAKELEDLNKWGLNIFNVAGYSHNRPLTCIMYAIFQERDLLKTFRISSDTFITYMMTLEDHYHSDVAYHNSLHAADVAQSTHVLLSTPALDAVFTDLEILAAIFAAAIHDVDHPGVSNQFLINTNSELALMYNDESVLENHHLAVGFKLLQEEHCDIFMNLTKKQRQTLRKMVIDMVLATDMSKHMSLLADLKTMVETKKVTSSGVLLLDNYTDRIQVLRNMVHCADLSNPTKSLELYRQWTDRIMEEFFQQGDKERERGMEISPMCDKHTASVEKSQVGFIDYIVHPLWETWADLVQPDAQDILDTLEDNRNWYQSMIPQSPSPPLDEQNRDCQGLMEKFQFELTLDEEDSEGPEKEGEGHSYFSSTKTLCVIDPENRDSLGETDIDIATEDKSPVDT
Procedure, shortened: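 Live HEK293 cells with a modified cyclic nucleotide-gated (CNG) channel report intracellular cAMP via membrane-potential dye fluorescence (ex 535/em 590 nm). Endogenous PDE-IV was targeted. Compounds were tested at up to 22.9 uM final; RO 20-1724 100 uM served as control.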

[7] = target: ATP-dependent 6-phosphofructokinase (Trypanosoma brucei brucei) (UniProt O15648); experiment: qHTS Assay to Find Inhibitors of T. brucei phosphofructokinase: hit validation (AID 492961)
Chain of ATP-dependent 6-phosphofructokinase (Trypanosoma brucei brucei) (O15648 whole entry, looked up): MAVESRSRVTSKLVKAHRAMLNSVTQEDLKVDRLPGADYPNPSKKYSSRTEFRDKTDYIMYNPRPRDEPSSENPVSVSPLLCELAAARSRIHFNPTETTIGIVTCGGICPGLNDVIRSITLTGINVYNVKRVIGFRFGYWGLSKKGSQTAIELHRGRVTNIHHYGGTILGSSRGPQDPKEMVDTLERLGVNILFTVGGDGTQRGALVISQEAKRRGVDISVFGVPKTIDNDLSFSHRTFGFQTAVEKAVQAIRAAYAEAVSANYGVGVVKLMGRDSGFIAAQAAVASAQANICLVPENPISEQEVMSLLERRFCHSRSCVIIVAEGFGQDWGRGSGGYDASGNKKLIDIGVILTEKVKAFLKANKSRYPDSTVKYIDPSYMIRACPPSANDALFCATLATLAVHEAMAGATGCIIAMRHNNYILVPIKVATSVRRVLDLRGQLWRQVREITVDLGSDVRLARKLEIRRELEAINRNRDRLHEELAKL
Procedure, shortened: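 ADP-Glo luminescence read-out of ADP formed by 1.25 nM PFK from 0.1 mM ATP and 0.5 mM F6P (TEA pH 8.0, 45 min, RT). Compounds titrated; activity normalized to no-enzyme and full-enzyme controls.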

[8] = target: Ubiquitin carboxyl-terminal hydrolase 1 (Homo sapiens) (UniProt O94782); experiment: Inhibitors of USP1/UAF1: Pilot qHTS (AID 504865);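 note: rhodamine fluorescence freed from ubiquitin-rhodamine substrate followed over time; top concentration of the series differs between compounds; % is set by controls: 0 for no effect and ±100 for the full control effect; nearly all actives have a fitted effect of over 35% in size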
Chain of Ubiquitin carboxyl-terminal hydrolase 1 (Homo sapiens) (O94782 whole entry, looked up): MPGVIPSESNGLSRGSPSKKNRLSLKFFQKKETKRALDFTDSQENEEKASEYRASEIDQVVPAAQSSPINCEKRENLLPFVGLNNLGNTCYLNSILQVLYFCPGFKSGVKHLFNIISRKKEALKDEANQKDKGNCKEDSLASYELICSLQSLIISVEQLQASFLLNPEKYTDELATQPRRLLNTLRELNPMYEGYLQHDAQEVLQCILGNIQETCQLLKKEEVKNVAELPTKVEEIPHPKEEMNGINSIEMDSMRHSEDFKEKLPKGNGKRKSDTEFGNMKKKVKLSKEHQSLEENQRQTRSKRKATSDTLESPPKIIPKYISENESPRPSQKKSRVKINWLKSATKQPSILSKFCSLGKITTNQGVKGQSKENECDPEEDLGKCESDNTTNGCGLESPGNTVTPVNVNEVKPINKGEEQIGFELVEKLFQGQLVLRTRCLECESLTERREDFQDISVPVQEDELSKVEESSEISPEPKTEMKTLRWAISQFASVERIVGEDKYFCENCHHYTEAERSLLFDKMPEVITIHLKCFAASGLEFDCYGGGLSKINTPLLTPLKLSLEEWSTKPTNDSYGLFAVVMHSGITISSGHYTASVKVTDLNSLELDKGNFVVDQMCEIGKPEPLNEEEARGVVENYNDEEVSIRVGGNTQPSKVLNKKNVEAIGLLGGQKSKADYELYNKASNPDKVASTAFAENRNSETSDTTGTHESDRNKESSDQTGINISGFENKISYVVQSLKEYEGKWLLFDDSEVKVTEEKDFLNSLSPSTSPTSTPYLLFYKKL
Procedure, shortened: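 Kinetic fluorescence assay: 1nM USP1/UAF1, 15 min compound preincubation, then 150nM Ub-Rho; 480/540 nm.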

[9] = target: Luciferin 4-monooxygenase (Photinus pyralis) (UniProt P08659); experiment: Biochemical firefly luciferase enzyme assay for NPC (AID 624030);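 note: purified P. pyralis luciferase at 10 nM with luciferin and ATP substrate; 0% = DMSO and -100% = full luciferase inhibition by PTC124 control; nearly all actives have a fitted effect of over 70% in size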
Chain of Luciferin 4-monooxygenase (Photinus pyralis) (P08659 whole entry, looked up): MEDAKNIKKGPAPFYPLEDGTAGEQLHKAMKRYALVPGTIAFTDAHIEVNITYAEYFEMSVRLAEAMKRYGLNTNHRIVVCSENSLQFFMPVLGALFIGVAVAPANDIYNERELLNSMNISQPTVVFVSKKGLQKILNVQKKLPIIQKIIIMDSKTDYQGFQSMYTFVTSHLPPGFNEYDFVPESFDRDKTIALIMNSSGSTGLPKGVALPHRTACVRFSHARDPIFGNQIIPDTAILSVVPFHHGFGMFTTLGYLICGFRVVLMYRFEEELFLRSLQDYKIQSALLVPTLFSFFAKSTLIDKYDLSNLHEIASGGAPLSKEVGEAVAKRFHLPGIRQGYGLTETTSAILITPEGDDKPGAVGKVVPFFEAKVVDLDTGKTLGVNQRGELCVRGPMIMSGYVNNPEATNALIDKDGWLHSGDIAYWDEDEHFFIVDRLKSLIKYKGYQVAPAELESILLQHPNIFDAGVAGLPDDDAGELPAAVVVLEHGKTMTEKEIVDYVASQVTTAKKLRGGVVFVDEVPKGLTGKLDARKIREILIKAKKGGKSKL
Procedure, shortened: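 Direct inhibition of firefly luciferase enzyme (10 nM final, 50 mM Tris Acetate) assessed by luminescence within 5 minutes. Percent activity scaled between DMSO and PTC124 positive control, with concentration-effect curves classified by fit quality and response.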

[10] = S16 Schwann cell viability assay (CellTiter-Glo assay) (AID 624031);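 note: native untransfected S16 rat Schwann cells; cellular ATP luminescence as a viability measure; plate controls were DMSO-treated cells for no effect and cell-free wells for full effect; nearly all actives have a fitted effect of over 70% in size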
Procedure, shortened: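 Cells were seeded at 500-750 per well in phenol red-free DMEM with 10% FBS and left overnight. Compounds or DMSO were pinned in, incubation ran 24 h at 37 °C/5% CO2, then CellTiter-Glo reagent was added and luminescence measured.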

[11] = S16 Schwann cell PMP22 intronic element firefly luciferase assay (AID 624032);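 note: plate controls were DMSO for no effect and PTC124 positive control mean for full effect; nearly all actives have a fitted effect of over 30% in size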
Procedure, shortened: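 Luciferase reporter of PMP22 intronic-element expression in stably transfected S16 rat Schwann cells, read by ONE-Glo luminescence after 24 h compound exposure at 37 C. Activity scaled between DMSO (0%) and positive-control PTC124; concentration-effect curves quality-classified.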

[12] = S16 Schwann cell PMP22 intronic element beta-lactamase assay (AID 624044; calls by dose curve;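 note: 0% = DMSO and -100% = potassium clavulanate positive control; nearly all actives have a fitted effect of over 15% in size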)
Procedure, shortened: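 Beta-lactamase reporter under a PMP22 intronic regulatory element in stable S16 rat Schwann cells; 24 h compound exposure. 460 nm blue signal normalized between DMSO (0%) and potassium clavulanate, with 535 nm FRET tracking viability; curves classed by r2 and response.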

[13] = qHTS profiling for inhibitors of Plasmodium falciparum proliferation (AID 504749); note: nearly all actives have a fitted effect of over 60% in size; note: potency is the fitted concentration of half-maximal effect;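 for activity, negative = inhibition: 0% = DMSO vehicle and full inhibition = artemisinin control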; details: P. falciparum in erythrocytes, SYBR Green DNA, 72 h; parasite line B
Procedure, shortened: (§1)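 In a 72 h erythrocytic culture (37 C, humidified, 5% CO2) at 2.5% hematocrit and 0.3% starting parasitemia, compounds were tested; SYBR Green I in detergent lysis buffer stained parasite DNA overnight.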

[14] = tested on: 3D7; experiment: as above; details: P. falciparum in erythrocytes, SYBR Green DNA, 72 h; series mostly up to 28.7 µM
Procedure, shortened: as §1

[15] = tested on: 7G8; experiment: as above; details: P. falciparum in erythrocytes, SYBR Green DNA, 72 h; series mostly up to 28.7 µM
Procedure, shortened: as §1

[16] = tested on: AA1029; experiment: as above; details: P. falciparum in erythrocytes, SYBR Green DNA, 72 h; series mostly up to 28.7 µM
Procedure, shortened: as §1

[17] = tested on: AS120; experiment: as above; details: P. falciparum in erythrocytes, SYBR Green DNA, 72 h; series mostly up to 28.7 µM
Procedure, shortened: as §1

[18] = tested on: ATS95; experiment: as above; details: P. falciparum in erythrocytes, SYBR Green DNA, 72 h; series mostly up to 28.7 µM
Procedure, shortened: as §1

[19] = tested on: CP203; experiment: as above; details: P. falciparum in erythrocytes, SYBR Green DNA, 72 h; series mostly up to 28.7 µM
Procedure, shortened: as §1

[20] = tested on: CP215; experiment: as above; details: P. falciparum in erythrocytes, SYBR Green DNA, 72 h; series mostly up to 28.7 µM
Procedure, shortened: as §1

[21] = tested on: CP217; experiment: as above; details: P. falciparum in erythrocytes, SYBR Green DNA, 72 h; series mostly up to 28.7 µM
Procedure, shortened: as §1

[22] = tested on: CP238; experiment: as above; details: P. falciparum in erythrocytes, SYBR Green DNA, 72 h; series mostly up to 28.7 µM
Procedure, shortened: as §1

[23] = tested on: CP252; experiment: as above; details: P. falciparum in erythrocytes, SYBR Green DNA, 72 h; series mostly up to 28.7 µM
Procedure, shortened: as §1

[24] = tested on: CP260; experiment: as above; details: P. falciparum in erythrocytes, SYBR Green DNA, 72 h; series mostly up to 28.7 µM
Procedure, shortened: as §1

[25] = tested on: CP265; experiment: as above; details: P. falciparum in erythrocytes, SYBR Green DNA, 72 h; series mostly up to 28.7 µM
Procedure, shortened: as §1

[26] = tested on: CP335; experiment: as above; details: P. falciparum in erythrocytes, SYBR Green DNA, 72 h; series mostly up to 28.7 µM
Procedure, shortened: as §1

[27] = tested on: DFO2036; experiment: as above; details: P. falciparum in erythrocytes, SYBR Green DNA, 72 h; series mostly up to 28.7 µM
Procedure, shortened: as §1

[28] = tested on: DIV14; experiment: as above; details: P. falciparum in erythrocytes, SYBR Green DNA, 72 h; series mostly up to 28.7 µM
Procedure, shortened: as §1

[29] = tested on: DIV17; experiment: as above; details: P. falciparum in erythrocytes, SYBR Green DNA, 72 h; series mostly up to 28.7 µM
Procedure, shortened: as §1

[30] = tested on: DIV30; experiment: as above; details: P. falciparum in erythrocytes, SYBR Green DNA, 72 h; series mostly up to 28.7 µM
Procedure, shortened: as §1

[31] = tested on: Dd2; experiment: as above; details: P. falciparum in erythrocytes, SYBR Green DNA, 72 h; series mostly up to 28.7 µM
Procedure, shortened: as §1

[32] = tested on: GB4; experiment: as above; details: P. falciparum in erythrocytes, SYBR Green DNA, 72 h; series mostly up to 28.7 µM
Procedure, shortened: as §1

[33] = tested on: ICS; experiment: as above; details: P. falciparum in erythrocytes, SYBR Green DNA, 72 h; series mostly up to 28.7 µM
Procedure, shortened: as §1

[34] = tested on: N140; experiment: as above; details: P. falciparum in erythrocytes, SYBR Green DNA, 72 h; series mostly up to 28.7 µM
Procedure, shortened: as §1

[35] = tested on: P94_40; experiment: as above; details: P. falciparum in erythrocytes, SYBR Green DNA, 72 h; series mostly up to 28.7 µM
Procedure, shortened: as §1

[36] = tested on: PAD; experiment: as above; details: P. falciparum in erythrocytes, SYBR Green DNA, 72 h; series mostly up to 28.7 µM
Procedure, shortened: as §1

[37] = tested on: PC26; experiment: as above; details: P. falciparum in erythrocytes, SYBR Green DNA, 72 h; series mostly up to 28.7 µM
Procedure, shortened: as §1

[38] = tested on: TAB109; experiment: as above; details: P. falciparum in erythrocytes, SYBR Green DNA, 72 h; series mostly up to 28.7 µM
Procedure, shortened: as §1

[39] = tested on: TAB165; experiment: as above; details: P. falciparum in erythrocytes, SYBR Green DNA, 72 h; series mostly up to 28.7 µM
Procedure, shortened: as §1

[40] = tested on: W2; experiment: as above; details: P. falciparum in erythrocytes, SYBR Green DNA, 72 h; series mostly up to 28.7 µM
Procedure, shortened: as §1

## C[C@H]1C[C@@H]2[C@H]3CCC4=CC(=O)C=C[C@@]4(C)[C@@]3(Cl)[C@@H](O)C[C@]2(C)[C@]1(OC(=O)c1ccco1)C(=O)CCl
[1]
  activity change, negative = inhibition: -22% [at 17.2 µM]
[2]
  Potency: 5.01 µM (active)
[3]
  activity change, negative = inhibition: -27.1% [at 17.2 µM]
[4]
  activity, negative = inhibition: -1.49% [at 17.2 µM]
[5]
  Potency: inactive
[6]
  Potency: inactive
[7]
  outcome: inactive
[8]
  Potency: inactive
[9]
  outcome: inactive
[10]
  Potency: inactive
[11]
  Potency: inactive
[12]
  outcome: inactive
[13]
  Potency: 3.16 µM (active)
[14]
  Potency: 3.98 µM (active)
[15]
  Potency: 1.78 µM (active)
[16]
  Potency: 3.16 µM (active)
[17]
  Potency: 3.55 µM (active)
[18]
  Potency: 3.16 µM (active)
[19]
  Potency: 5.73 µM (active)
[20]
  Potency: 5.1 µM (active)
[21]
  Potency: 3.98 µM (active)
[22]
  Potency: 3.55 µM (active)
[23]
  Potency: inactive
[24]
  Potency: 3.98 µM (active)
[25]
  Potency: 3.55 µM (active)
[26]
  Potency: 5.73 µM (active)
[27]
  Potency: 4.47 µM (active)
[28]
  Potency: 5.1 µM (active)
[29]
  Potency: 7.21 µM (active)
[30]
  Potency: 6.42 µM (active)
[31]
  Potency: 3.55 µM (active)
[32]
  Potency: 6.42 µM (active)
[33]
  Potency: 3.55 µM (active)
[34]
  Potency: 3.55 µM (active)
[35]
  Potency: 3.55 µM (active)
[36]
  Potency: 3.98 µM (active)
[37]
  Potency: 6.42 µM (active)
[38]
  Potency: 3.55 µM (active)
[39]
  Potency: 3.55 µM (active)
[40]
  Potency: 3.61 µM (active)
